This is an account of results in PubChem BioAssay (NCI).

Structures are written as SMILES. “And” between values parts separate entries of the source, which are not always exact repeats. Identical values can stand only once. The panel holds about 83,000 compounds, 20% with a hit somewhere; the sample as a whole holds those more often.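 Step 1: grow cells in 96-well plates. Step 2: add test compound at a single concentration. Step 3: incubate 48 h. Step 4: record percent growth.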 The source made the active and inactive calls. How the source made its calls: active means growth percent below 10; inactive means the rest.

What all share (test): NCI-60 one-dose screen, 48 h (100 = growth as untreated, 0 = no growth, -100 = all killed)
Details in all cases: 10 µM unless noted

The subject of assay [1] is RPMI-8226 leukemia.
The subject of assay [2] is OVCAR-8 ovarian.
The subject of assay [3] is OVCAR-5 ovarian.
Assay [4] has as its system OVCAR-4 ovarian.
Assay [5] concerns SK-OV-3 ovarian.
Assay [6] deals with IGROV1 ovarian.
In assay [7] the test system is OVCAR-3 ovarian.
In assay [8] the test system is HS 578T breast.
For assay [9], the system named is NCI/ADR-RES ovarian.
In assay [10] the test system is T-47D breast.
Assay [11] relates to BT-549 breast.
For assay [12], the system named is MDA-MB-435 melanoma.
Assay [13] concerns SW-620 colon.
Assay [14] has as its system MCF7 breast.
Assay [15] deals with HCT-116 colon.
Assay [16] relates to HCC-2998 colon.
For assay [17], the system named is KM12 colon.
Assay [18] has as its system SR leukemia.

With `CN1C(=O)C(N=Nc2ccc([N+](=O)[O-])cc2)SC1=S` (centres undefined), the growth is 32.7% (inactive) and 10.8% (inactive) in assay [1]; 70.7% (inactive) and 72.4% (inactive) in assay [2]; 56.2% (inactive) and 51.5% (inactive) in [3]; 65.8% (inactive) and 76.7% (inactive) in assay [4]; 66.6% (inactive) and 69.2% (inactive) in assay [5]; 56.7% (inactive) and 71.7% (inactive) in assay [6]. In addition, the growth in assay [7] is 59.3% (inactive) and 62.7% (inactive); in assay [8], 72.6% (inactive) and 71% (inactive); in assay [9] it was 45.7% (inactive) and 15.5% (inactive); in assay [10], 50.9% (inactive) and 57.2% (inactive); in assay [11], 71% (inactive) and 67.8% (inactive); in assay [12], 75.8% (inactive) and 85.4% (inactive). Further, the growth was 49% (inactive) and 60.3% (inactive) in assay [13]; 82.4% (inactive) and 68.8% (inactive) in [14]; 61.7% (inactive) and 70.5% (inactive) in [15]; -0.382% (active) in assay [16]; 48.2% (inactive) and 52.8% (inactive) in assay [17].
Regarding `COc1ccc(-c2ncnc3c2ncn3C/C=C/CCl)cc1`, the growth in [1] was 52.1% (inactive) and 67.4% (inactive); in assay [2], 67.2% (inactive) and 69.5% (inactive); in [3], 114% (inactive) and 105% (inactive); in assay [4], 53.3% (inactive) and 56.7% (inactive); in assay [5], 111% (inactive) and 109% (inactive); in [6], 93.8% (inactive) and 82.9% (inactive). The growth in assay [7] is 77.6% (inactive) and 99% (inactive); in assay [8], 131% (inactive) and 111% (inactive); in [9] it was 76.9% (inactive) and 86.3% (inactive); in [10], 67.9% (inactive) and 92.5% (inactive); in assay [11], 53.8% (inactive) and 87.2% (inactive); in assay [12], 57.8% (inactive) and 81.6% (inactive). Further, the growth was 61.1% (inactive) and 74.7% (inactive) in assay [13]; 40.2% (inactive) and 55.6% (inactive) in assay [14]; 46.6% (inactive) and 76.8% (inactive) in [15]; 91.2% (inactive) and 95.4% (inactive) in assay [16]; 85.4% (inactive) and 102% (inactive) in assay [17].
Consider `NC(=S)NN=C1CCC(C2CCCCC2)CC1` (centres undefined), for which the growth in [1] is 67.1% (inactive) and 74.9% (inactive); in assay [2], 100% (inactive) and 98.8% (inactive); in [3] it was 110% (inactive) and 93.3% (inactive); in assay [4], 33.8% (inactive); in [5], 100% (inactive) and 101% (inactive); in assay [6] it was 98.2% (inactive) and 89.4% (inactive). Further, the growth in assay [7] is 83.9% (inactive) and 85.7% (inactive); in assay [8], 79.3% (inactive) and 109% (inactive); in [9] it was 96.8% (inactive) and 102% (inactive); in assay [10] it was 44.1% (inactive) and 40% (inactive); in assay [11], 102% (inactive) and 92.5% (inactive); in assay [12], 79.1% (inactive) and 77.2% (inactive). Besides, the growth in assay [13] was 84.6% (inactive) and 88.6% (inactive); in assay [14], 83% (inactive) and 95.1% (inactive); in assay [15], 73.9% (inactive) and 78.6% (inactive); in [16] it was 92.9% (inactive) and 94.7% (inactive); in assay [17], 94.5% (inactive) and 93.9% (inactive).
Consider `CN(C)c1ccc2nc3ccc(=[N+](C)C)cc-3sc2c1`, for which the growth in [1] is 40.4% (inactive) and 34.1% (inactive) and 40.2% (inactive); in assay [2], 3.76% (active) and 0.437% (active) and 8.05% (active); in [3] it was 17.7% (inactive) and 14.5% (inactive) and 30.6% (inactive); in [4], 8.61% (active) and -18% (active) and 10.4% (inactive); in [5] it was 41.4% (inactive) and 60% (inactive) and 73.2% (inactive); in assay [6], 9.73% (active) and 1.01% (active) and 43.1% (inactive). The growth in [7] was 0.379% (active) and -3.68% (active) and 10.2% (inactive); in assay [8] it was 49.8% (inactive) and 111% (inactive); in assay [9], 12.1% (inactive) and 10.9% (inactive) and 13.9% (inactive); in assay [10] it was 11.8% (inactive) and 4.2% (active) and 27.3% (inactive); in assay [11], 60.2% (inactive) and 69.8% (inactive) and 71.9% (inactive); in [12] it was -43.7% (active) and -14% (active) and 52.5% (inactive). The growth in assay [13] was 15.2% (inactive) and 15.3% (inactive) and 14.7% (inactive); in assay [14], 12.7% (inactive) and -5.86% (active) and 7.47% (active); in [15], 4.82% (active) and 4.09% (active) and 11.1% (inactive); in assay [16] it was 49% (inactive) and 36.7% (inactive) and 53.9% (inactive); in assay [17] it was 36.6% (inactive) and 33% (inactive) and 48.2% (inactive).
As to `Cc1cc(O)c2c(c1)C(=O)c1cc(O)cc(O)c1C2=O`, the growth in assay [18] was 108% (inactive) and 86% (inactive); in assay [2], 92.7% (inactive); in assay [3], 68% (inactive) and 95.6% (inactive); in assay [4] it was 55% (inactive) and 68.5% (inactive); in [5], 102% (inactive) and 84.8% (inactive); in assay [6], 65.9% (inactive) and 101% (inactive). For the same compound, the growth was 84.1% (inactive) and 95.9% (inactive) in assay [7]; 89.7% (inactive) and 88.9% (inactive) in assay [8]; 91.6% (inactive) and 101% (inactive) in assay [9]; 65% (inactive) and 73.4% (inactive) in assay [10]; 76.8% (inactive) and 83.6% (inactive) in [12]; 100% (inactive) and 97.3% (inactive) in [13]. In addition, the growth in assay [14] was 98.4% (inactive) and 95.1% (inactive); in [15], 92.9% (inactive) and 97.5% (inactive); in assay [16], 95% (inactive) and 108% (inactive); in assay [17], 98.1% (inactive) and 91.9% (inactive).
In the case of `CCOc1ccc2cc(-c3nn(CC4CCN(C)CC4)c4ncnc(N)c34)ccc2c1`, the growth in [1] is 75.9% (inactive) and 2.42% (active); in [2], 94.4% (inactive) and 65.2% (inactive); in assay [3] it was 88.4% (inactive) and 80.8% (inactive); in assay [4], 91.4% (inactive) and 70.5% (inactive); in assay [5] it was 83.1% (inactive) and 85.2% (inactive); in assay [6], 81.5% (inactive) and 61.3% (inactive). For the same compound, the growth is 97.8% (inactive) and 59.3% (inactive) in [7]; 79.3% (inactive) and 35.8% (inactive) in assay [8]; 93.7% (inactive) and 63.1% (inactive) in assay [9]; 68.5% (inactive) and 54.7% (inactive) in assay [10]; 71.6% (inactive) and 45.7% (inactive) in assay [11]; 95.4% (inactive) and 15.9% (inactive) in [12]. Also, the growth is 91% (inactive) and 65.6% (inactive) in assay [13]; 85.7% (inactive) and 55.5% (inactive) in assay [14]; 63.2% (inactive) and 24.4% (inactive) in assay [15]; 102% (inactive) and 54.5% (inactive) in [16]; 89.4% (inactive) and 66.5% (inactive) in assay [17].
Turning to `CCCCCN(CCCCC)CC(O)c1cc2c(c3ccccc13)CCCC2` (centres undefined), the growth in [1] is 15.4% (inactive) and 34.8% (inactive); in assay [2], 88.6% (inactive) and 94.3% (inactive); in assay [3], 66.9% (inactive) and 55.6% (inactive); in assay [4], 60.9% (inactive) and 59.9% (inactive); in [5] it was 84.2% (inactive) and 79% (inactive); in assay [6], 48.9% (inactive) and -1.04% (active). Besides, the growth in assay [7] is 71.9% (inactive) and 54.4% (inactive); in [8] it was 85.6% (inactive) and 2.9% (active); in assay [9], 70% (inactive) and 63.7% (inactive); in assay [10] it was 51.1% (inactive) and 54.1% (inactive); in assay [11], 88.8% (inactive) and 59.8% (inactive); in assay [12] it was 83.4% (inactive) and 69.8% (inactive). Moreover, the growth in assay [13] was 28.9% (inactive) and 30.4% (inactive); in assay [14] it was 44.8% (inactive) and 23.5% (inactive); in assay [15], 20.2% (inactive) and 17.9% (inactive); in [16], 13.1% (inactive); in [17], 50.5% (inactive) and 35.3% (inactive).
For `Cc1nnc(NC/C=C/c2ccccc2)s1`, the growth is 113% (inactive) in [18]; 102% (inactive) in assay [2]; 112% (inactive) in [3]; 102% (inactive) and 111% (inactive) in assay [4]; 98.4% (inactive) and 118% (inactive) in assay [5]; 112% (inactive) and 114% (inactive) in assay [6]. The growth in [7] is 99.7% (inactive); in assay [8], 122% (inactive) and 105% (inactive); in [9] it was 103% (inactive) and 102% (inactive); in assay [10] it was 91.6% (inactive) and 101% (inactive); in [11], 97.6% (inactive) and 113% (inactive); in [12], 110% (inactive) and 108% (inactive). Also, the growth was 113% (inactive) and 105% (inactive) in [13]; 105% (inactive) and 100% (inactive) in assay [15]; 127% (inactive) and 102% (inactive) in assay [16]; 94.4% (inactive) in assay [17].
